Results on 14 compounds are retold here after PubChem BioAssay (NCATS).

Records with an inconclusive call do not appear. Active and inactive are the calls of the source. Calls come from the whole dose curve; as a rule, active = well fitted cell-killing curve with a large enough effect; inconclusive = small, poorly fitted or top-dose-only effect, or effect the other way; inactive = no such curve, though single readings can be large or run the other way.
Potency is the fitted concentration of half-maximal effect.

The experiment in a line: qHTS of pediatric cancer cell lines to identify multiple opportunities for drug repurposing: Confirmatory screen for Saos-2 cells (AID 1347127). Note: nearly all actives have a fitted effect of over 60% in size. The settings on record: Saos-2 osteosarcoma cell viability; series mostly up to 45.9 µM. The text has this: Drug repurposing or repositioning has been offered as a strategy for drug development in oncology programs. This approach has special potential for childhood cancers and other rare or orphan diseases, where the expected return on new drug development has been a disincentive to pharmaceuticals.
In this project we exploit the poly-pharmacology of drugs to discover new indications via phenotypic screening of a panel of 19 well-characterized cell lines derived from solid tumors seen in children and adolescents. The goal is to identify approved drugs with previously unrecognized anticancer properties that has the potential to reveal new mechanisms and biological processes involved in carcinogenesis or drug resistance. We employed a titration-based paradigm (quantitative high-throughput screening or qHTS), where all compounds were tested at multiple concentrations for their effect on cell viability. Concentration-response curves (CRCs) were derived directly from the primary screen, and both potency and efficacy values were used to identify compounds with robust bioactivity profiles. We screened the NIH Chemical Genomics Center (NCGC) Pharmaceutical Collection (NPC) and Mechanism Interrogation Plate (MIPE) small molecule collections of approved and investigational compounds against these cell lines; and measured metabolically active cells after 48 hours of compound treatment as a proxy for cell viability.
Assay Submitter: Nathalia J. Martinez, National Center for Advancing Translational Sciences, National Institutes of Health, Rockville, MD, USA; email: natalia.martinez@nih.gov
[1] Shen, M et al. Quantitative high-throughput phenotypic screening of pediatric cancer cell lines identifies multiple opportunities for drug repurposing. Oncotarget 2017 Dec 19;9(4):4758-4772. PMID 29435139.
The cells were obtained from University of North Carolina (UNC), Pediatric Preclinical Testing Program (PPT), and Coriell Institute (CI).
qHTS cell viability assay:
Cells were assayed in growth media at a density of 500-1,000 cells/well. Five microliters of cells were dispensed into 1,536-well, white, solid-bottom, TC-treated plates (Greiner Bio One) using a multidrop dispenser and incubated at 37 degrees C, 5% CO2, under a humidified atmosphere for 5 hours. Twenty-three nanoliters of compounds and controls (neutral control DMSO or positive control bortezomib at final concentration of 2.3 µM) were subsequently transferred by Kalypsys pintool. For primary screens, the MIPE collection was tested at 11-point dilutions (final concentrations range from 0.78 nM to 46 µM) and the NPC collection at 8-point dilutions (final concentrations range from 0.59 nM to 46 µM). Compounds tested in follow-up screens were assayed at 11-point dilutions. Cells were incubated for 48 hours, followed by addition of 3 µL of CellTiter-Glo (Promega). After a 15 min incubation at room temperature, samples were analyzed for luminescence intensity using a ViewLux High-throughput CCD imager equipped with clear filters.
(Quantitative high-throughput screening tests each substance at several concentrations.)
In the case of `O=C1c2c(O)ccc(O)c2C(=O)c2c(NCCNCCO)ccc(NCCNCCO)c21`, the Potency was 737 nM (active). On to `CS(=O)(=O)Nc1ccc([N+](=O)[O-])cc1Oc1ccccc1`, for which the Potency result was “inactive”. In the case of `CC(COc1ccccc1)N(CCCl)Cc1ccccc1` (centres undefined), the Potency is 14700 nM (active). On to `O=C(Nc1ccc([N+](=O)[O-])cc1Cl)c1cc(Cl)ccc1O`, for which the Potency was 2290 nM (active). As to `Clc1ccc2nsnc2c1NC1=NCCN1`, the Potency is 20800 nM (active).

Regarding `CC[C@@]1(O)C(=O)OCc2c1cc1n(c2=O)Cc2cc3c(CN(C)C)c(O)ccc3nc2-1`, the Potency is 208 nM (active). Regarding `COc1cc2c(c(OC)c1OC)-c1ccc(OC)c(=O)cc1[C@@H](NC(C)=O)CC2`, the Potency is 44.7 nM (active). The value for `NC(=O)NO` was “inactive”.

For `NC12CC3CC(CC(C3)C1)C2`, the Potency result is “inactive”. `CCC1(c2ccccc2)C(=O)NCNC1=O`: the Potency entry was “inactive”. `COC(=O)Nc1nc2ccc(C(=O)c3cccs3)cc2[nH]1`: the Potency was 131 nM (active). Consider `CCCCc1oc2ccccc2c1C(=O)c1cc(I)c(OCCN(CC)CC)c(I)c1`, for which the Potency was 44700 nM (active). In the case of `CC(C)C(=O)Nc1ccc([N+](=O)[O-])c(C(F)(F)F)c1`, the Potency result is “inactive”.

As for `Clc1ccc(C(c2ccccc2Cl)C(Cl)Cl)cc1` (centres undefined), the Potency entry was “inactive”.
